Hit rate of the full screen: of about 1,400 compounds, about 45 (3%) were called active.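 How the source made its calls: active means half-maximal dose of signal decrease from fit no higher than ten times the top valid tested dose; inconclusive means fit invalid, or curve flat with 30 to 70% inhibition; inactive means the rest.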 The list is a sample of the results. Results with a measured potency or affinity are listed apart.
target: Lysine-specific demethylase 4A (Homo sapiens) (UniProt O75164); experiment: inhibition of JMJD2A H3K9me3 demethylation – biochemical, DELFIA europium, cherry-picked samples, selectivity assay for GASC-1 inhibitor project, dose response (AID 488840); details: GST-JMJD2A(1-420) H3K9me3 demethylation; series mostly up to 6 µM;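 further: europium signal reports the dimethyl H3K9 product detected by antibody so inhibitors lower it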
Sequence (O75164 whole entry, looked up): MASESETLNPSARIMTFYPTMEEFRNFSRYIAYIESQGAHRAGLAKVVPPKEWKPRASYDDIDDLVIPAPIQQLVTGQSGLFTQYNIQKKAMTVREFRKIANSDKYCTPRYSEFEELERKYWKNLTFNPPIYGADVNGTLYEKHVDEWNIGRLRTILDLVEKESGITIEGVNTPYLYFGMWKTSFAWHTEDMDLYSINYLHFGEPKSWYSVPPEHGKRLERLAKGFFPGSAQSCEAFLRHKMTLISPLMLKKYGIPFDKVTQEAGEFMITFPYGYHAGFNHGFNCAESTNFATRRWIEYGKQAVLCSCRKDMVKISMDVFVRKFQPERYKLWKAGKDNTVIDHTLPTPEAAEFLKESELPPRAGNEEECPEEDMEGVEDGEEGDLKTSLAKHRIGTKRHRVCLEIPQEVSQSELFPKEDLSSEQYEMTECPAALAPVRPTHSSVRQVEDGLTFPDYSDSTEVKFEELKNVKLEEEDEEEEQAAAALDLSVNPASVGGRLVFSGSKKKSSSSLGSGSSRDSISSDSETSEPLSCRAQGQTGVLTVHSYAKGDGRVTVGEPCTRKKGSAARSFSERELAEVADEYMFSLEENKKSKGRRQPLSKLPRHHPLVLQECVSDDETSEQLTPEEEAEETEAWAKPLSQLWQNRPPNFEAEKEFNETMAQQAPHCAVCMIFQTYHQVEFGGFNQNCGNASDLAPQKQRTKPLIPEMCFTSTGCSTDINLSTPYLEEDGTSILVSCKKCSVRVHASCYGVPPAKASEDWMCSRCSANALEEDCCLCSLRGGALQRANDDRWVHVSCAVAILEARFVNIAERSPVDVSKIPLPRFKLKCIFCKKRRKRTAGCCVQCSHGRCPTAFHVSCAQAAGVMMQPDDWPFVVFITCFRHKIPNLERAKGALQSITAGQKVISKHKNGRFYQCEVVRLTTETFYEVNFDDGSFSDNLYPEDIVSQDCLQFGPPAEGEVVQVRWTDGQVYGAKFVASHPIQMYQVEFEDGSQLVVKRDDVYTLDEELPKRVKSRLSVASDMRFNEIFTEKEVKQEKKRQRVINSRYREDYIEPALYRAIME

outcome, inactive:
COc1cc2c(cc1OC)C(COc1ccc(F)cc1)NCC2 (centres undefined), CC(C)CN(C(=O)c1ccc(N2CCCC2=O)cc1)c1c(N)n(Cc2ccccc2)c(=O)[nH]c1=O, OC(COc1ccc2ccccc2c1Br)Cn1cnc(-c2ccccc2)c1 (centres undefined), COc1ccc2cc3cc(C(=O)N4CCN(C5CCCCC5)CC4)oc3nc2c1, C[C@@H]1CN([C@H](C)CO)C(=O)c2cccc(NS(=O)(=O)c3ccccc3)c2O[C@H]1CN(C)C, COC(=O)c1cc(C#N)c(OC)nc1C, CSc1ccc(-c2nc(CSCC(=O)N3CCOCC3)c(C)o2)cc1, Cc1ccc(/C=N\NC(=O)c2cc([N+](=O)[O-])cc([N+](=O)[O-])c2)o1, O=C(N/N=C/c1cc([N+](=O)[O-])cc([N+](=O)[O-])c1O)/C(=C\c1cccs1)NC(=O)c1ccccc1, COc1cc(C#N)c(N=C(SCC#N)N2CCOCC2)cc1OC, Cc1ccc(NC(=O)C(=O)NCCN2CCN(C(=O)C(c3ccccc3)c3ccccc3)CC2)cc1, COc1ccc(CCN2C(=O)CC(NNC(=O)c3ccccc3Br)C2=O)cc1 (centres undefined), CNC(=O)/C(C#N)=C/c1c(N(Cc2ccccc2)Cc2ccccc2)nc2ccccn2c1=O, O=C(CSc1nnc(CNC(=O)c2ccccc2F)o1)NCCc1ccccc1, COc1ccc(NC(=O)C2OC3OC(C)(C)OC3C3OC(C)(C)OC23)cc1 (centres undefined), C=CCOc1ccc(C(=O)NC2CCCCC2)cc1, Cc1cc(=O)[nH]c(CN2CCOCC2)n1, COc1ccc(N2CCN(C(=O)c3nn(C)c4c3CS(=O)(=O)c3ccccc3-4)CC2)cc1, O=c1cc(NC2CCCCCC2)[nH]c(=O)[nH]1, CCCc1nn2c(=O)cc(CSCC(=O)Nc3ccccc3)nc2s1, Cc1nnsc1C(=O)NNS(=O)(=O)c1ccccc1, CCC(=O)N1CCc2cc(S(=O)(=O)CCC(=O)Nc3cccc(F)c3)ccc21, C#CCOCCOCCOCCNc1nc(N2CCOCC2)nc(N2CCN(C(=O)[C@H](Cc3cc4ccccc4[nH]3)n3cc([C@@H](N)CC(C)C)nn3)CC2)n1, COc1ccc(NC(=S)N2CCC(C(=O)N3CCCCCC3)CC2)cc1, CC(=O)Nc1ccc(NC(=O)C2CCN(C(=O)c3cccs3)CC2)cc1, CCC(CC)NC(=O)CSc1nnc(-c2ccc(OC)cc2)n1C(C)C, Cc1ccc(CNC(=O)CCC2CCCN(Cc3ccc4cccc(F)c4n3)C2)o1 (centres undefined), COc1ccc(/C=N/Nc2cc(=O)n(C)c(=O)n2C)cc1OC, CC1=NN(C(=O)Cc2ccccc2)C(O)(c2cccnc2)C1 (centres undefined), C#CCOCCOCCOCCNc1nc(N2CCN(C(=O)[C@H](CCCCN)n3cc(CN)nn3)CC2)nc(N2CCN(C(=O)[C@H](CCC(=O)O)n3cc([C@@H](N)CCSC)nn3)CC2)n1, CCN(CC)C(=O)[C@H]1CC(CC(=O)NC/C=C(\C)CCC=C(C)C)C(=O)N2CCc3c([nH]c4ccccc34)[C@]12C (some centres undefined), Cc1ccc(/C(N)=N/OC(=O)CCC2CCCCC2)cc1, O=c1cc(N2CCc3ccccc32)[nH]c(=O)n1-c1ccccc1, CCc1ncc(C)[nH]1, Cc1noc(C)c1COc1ccc(C(=O)NCC2CCCO2)cc1 (centres undefined), O=c1cc(-c2ccc(O)c(O)c2)oc2c(C3O[C@H](CO)[C@@H](O)[C@H](O)[C@H]3O)c(O)cc(O)c12 (some centres undefined), CCC(C)NC(=S)N1CCN(C)CC1 (centres undefined), COc1cccc(NC(=O)N2CCN(c3cccc(C)c3)C(C)C2)c1 (centres undefined), COC(=O)[C@]1(Cc2ccccc2)N[C@H](CN(C)C(=O)Nc2ccccc2)[C@@H]2C(=O)N(C)C(=O)[C@@H]21, O=C(NCc1nnc(SCC(=O)N2CCCC2)o1)c1ccccc1F, CCC(=O)Nc1ccccc1Nc1cc(C#N)c(C#N)cc1[N+](=O)[O-], O=[N+]([O-])c1ccccc1N/N=C\c1ccccc1Cl, Cc1ccc(Nc2nnc(SCC(=O)N(C)C3CCS(=O)(=O)C3)s2)cc1 (centres undefined), CCO[C@@H]1OC(C(=O)NC2CC2)=C[C@H](c2c[nH]c3ccccc23)[C@H]1CCCO, O=C(NCCCn1ccnc1)c1cc2c(ccc3ccccc32)o1, Cc1occc1-c1nnc(SCC(=O)c2cc3ccccc3oc2=O)o1, COc1ccccc1NC(=O)COC(=O)/C=C/c1cccs1, COc1ccccc1NC(=O)c1cccs1, Cc1ccc(C(=O)NCCCCNC(=O)c2ccc(C)o2)o1, COC(=O)C1=C(C)OC(N)=C(C#N)C1c1cc2cccc(C)c2nc1Cl (centres undefined), CC(C)=CC(=O)O[C@@H]1Cc2c(ccc3ccc(=O)oc23)OC1(C)C, c1ccc2c(c1)ccc1nnc(-c3ccc4c(c3)OCO4)n12, CS(=O)(=O)N(CC(=O)N1CCCCCC1)c1ccccc1, C[C@H](CO)N1C[C@H](C)[C@@H](CN(C)Cc2ccncc2)Oc2c(NC(=O)Cc3ccccc3)cccc2C1=O, O=C(Nc1cccnc1)c1ccc2c(c1)C(=O)N(Cc1cccnc1)C2=O, CCOC(=O)CSc1nc2sc(C)c(C)c2c(=O)[nH]1, c1ccc(-c2nc(-c3ccco3)cs2)nc1, Cn1c(=O)c(-c2ccccc2)nn2c3ccccc3nc12, Cc1ccc(Nc2c(-c3ccccn3)nc3cc(C)ccn23)cc1, Clc1ccccc1Cn1nnc2c(NCCN3CCOCC3)ncnc21, Cc1ccc(NC(=O)c2cccc3c2C(=O)N(C2CCCCC2)C3)c(C)c1, Cc1ccc(S(=O)(=O)Nc2ccc3c(c2)C(=O)N([C@H](C)CO)C[C@H](C)[C@@H](CN(C)Cc2ccc(-c4ccccc4)cc2)O3)cc1, Cc1nn(C)c(N)c1C(O)(c1nccn1C)C(F)(F)F (centres undefined), O=C(NCC(c1ccco1)N1CCCCC1)c1ccc(OCc2ccccc2)cc1 (centres undefined), CCOC(=O)Cc1csc(NC(=O)COc2cccc(C)c2)n1, Cc1ccccc1-n1nc(C)c2cc(C(=O)N3CCN(S(=O)(=O)c4ccc(F)cc4)CC3)sc21, Cc1cccc(-c2noc(CCC(=O)NC3CCCC3)n2)c1, COc1ccc(CN2CCCCC2C)c(C)c1C (centres undefined), CC(C)CCN(C(=O)C1=COCCO1)c1c(N)n(Cc2ccccc2)c(=O)[nH]c1=O, Cn1c(=O)[nH]c(=O)c2c1nc(NCCCO)n2Cc1ccc(F)cc1, COC(=O)COc1ccc(Oc2cc(C)nc(SC)n2)nn1, Cc1ccc2c(c1)N(CC(=O)NCC1CCCO1)C(=O)C(C(C)C)O2 (centres undefined), C=CCn1c(N)c(-c2nc3ccccc3n2C)sc1=S, COc1ccc(C(=O)N2CCCC(c3nc(-c4ccc(OC)c(OC)c4)no3)C2)c(OC)c1 (centres undefined), O=C(NCCCN1CCOCC1)c1cccc(S(=O)(=O)N2CCc3ccccc3C2)c1, O=C(Nc1cc(S(=O)(=O)N2CCOCC2)ccc1N1CCCC1)c1ccc(F)cc1, O=C(COC(=O)c1cccc(S(=O)(=O)NCc2ccccc2)c1)Nc1ccccc1OC(F)F, c1coc(CSCc2cn3cccnc3n2)c1, COC(=O)[C@]1(C)N[C@H](CN(C)C(=O)Nc2ccc(F)cc2)[C@@H]2C(=O)N(C)C(=O)[C@@H]21, Cc1cccc(NC(=O)C2CCCN(S(=O)(=O)c3c(C)nn(C)c3C)C2)n1 (centres undefined), CN(C(=O)c1ccc(Cl)c([N+](=O)[O-])c1)C1(C)CCS(=O)(=O)C1 (centres undefined), O=C1NC(=S)N/C1=C/c1cc2c(cc1[N+](=O)[O-])OCO2, N#CC1(NC(=O)Cn2ncc(Cl)c(Cl)c2=O)CCCCC1, CCOC(=O)C1=C(C)N(C)C(C)=C(C(=O)OCC)C1c1cccnc1, COc1cccc(CNC(=O)c2cc3c(cc2Cl)N2CCCCCC2=NS3(=O)=O)c1, C#CCOCCOCCOCCNc1nc(N2CCN(C(=O)CCCCCCCCCCNC(=O)[C@H]([C@@H](C)CC)n3cc(CCCCN=C(N)N)nn3)CC2)nc(N2CCN(C(=O)CCCCCCCCCCNC(=O)[C@H](CCCCN)n3cc(C)nn3)CC2)n1, C#CCOCCOCCOCCNc1nc(N2CCN(C(=O)CCCCCCCCCCNC(=O)[C@H](CCCCN)n3cc(CCO)nn3)CC2)nc(N2CCN(C(=O)CCCCCCCCCCNC(=O)[C@H](CCCCN)n3cc(C[C@@H](C)CC)nn3)CC2)n1, O=C1C=C(NCc2ccc3c(c2)OCO3)CC(c2ccccc2)C1 (centres undefined), Cc1cc(C(F)(F)F)nn1C(=O)c1cccnc1Cl, O=C(NCCCNCCCNC(=O)c1ccc(/C=N/O)nc1)c1ccc(/C=N/O)nc1, COC(=O)CSC1=C(C#N)C(c2ccsc2)CC(=O)N1 (centres undefined), COc1ccc(N2C(=O)CSC23CCCCC3)cc1, Cc1cccnc1Nc1nc(-c2ccc(O)cc2)cs1, COc1ccc(/C=C(/C(=O)NCc2ccccc2)c2ccccc2)cc1, Cc1cccc(NC(=S)N2CCN(Cc3ccc4c(c3)OCO4)CC2)c1C, CC1(C)[N+]([O-])=C2C(=[N+]([O-])C1(C)C)c1ccccc1/C2=N\O, O=C1NCCN1CCNS(=O)(=O)c1ccccc1[N+](=O)[O-], Cc1ccc(NC(=O)COC(=O)c2ccco2)cc1S(=O)(=O)N1CCOCC1, Cc1ccc(/C=N/NC(=O)c2ccc(C(=O)N/N=C/c3ccc(C)s3)o2)s1

Source: PubChem BioAssay AID488840 (Broad Institute, 2010)
